Data taken from PubChem BioAssay (NCI).
This is part of a sample that, as a whole, favours compounds with a hit. Of some 83,000 tested, about 20% had one in any assay.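 Single-dose data. Exposure time 48 hours. Values below 10 considered active.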 Active and inactive are the calls of the source.

The compounds below were run on SK-OV-3 ovarian (assay: NCI-60 one-dose screen, 48 h (100 = growth as untreated, 0 = no growth, -100 = all killed)). Details: 10 µM unless noted.

Row | Compound | growth
1 | O=C(NNC(=O)N1c2ccccc2C=Cc2ccccc21)c1ccc2ccccc2c1 | 110% (inactive)
2 | CCOC(=O)C1C(=O)C=C(c2ccc(OC)cc2)CC1c1sc(N(C)Cc2ccccc2)nc1Cl (centres undefined) | 90% (inactive)
3 | CCc1cnc(=S)n(-c2ccccc2)c1 | 105% (inactive)
4 | CCN(CC)c1ccc2[nH]c3c(C(N)=O)cc(=O)c(=O)c=3oc2c1 | 19.9% (inactive)
5 | CC1(C)C(=O)/C(=C\c2ccc(C(F)(F)F)cc2)C[C@]2(C)[C@H]3CC[C@@H]4[C@H]5[C@H](C(=O)/C=C/c6ccc(C(F)(F)F)cc6)CC[C@]5(CO)CC[C@@]4(C)[C@]3(C)CC[C@@H]12 | 110% (inactive)
6 | O=[N+]([O-])c1ccc(Sc2ncccn2)c([N+](=O)[O-])c1 | 95.2% (inactive)
7 | CC(C)(C)OC(=O)NC(CSCc1ccccc1)C(=O)ON1C(=O)CCC1=O (centres undefined) | 104% (inactive)
8 | C/C(=C\c1ccc(OCC(=O)O)c(Cl)c1Cl)[N+](=O)[O-] | 94% (inactive)
9 | CC(C)CC1NC(C)(C)CO1 (centres undefined) | 110% (inactive)
10 | CC(NNC(C)c1ccccc1)c1ccccc1 (centres undefined) | 110% (inactive)
11 | CC(C)(C)n1cc(-c2ccnc(NCCCNS(=O)(=O)c3ccc(C(F)(F)F)cc3)c2)c(-c2cccc(O)c2)n1 | 70.1% (inactive)
12 | CC(C)(C)n1cc(-c2ccnc(NCCCNS(=O)(=O)c3ccc(Br)cc3)c2)c(-c2cccc(O)c2)n1 | 62.6% (inactive)
13 | Cn1cc(-c2cnc3ccc(NC(=O)Nc4ccc(F)c(Br)c4)cc3n2)cn1 | 44.7% (inactive)
14 | CC(C)(C)c1[nH]nc2c1C(c1cc3ccccc3[nH]c1=O)Nc1cc(C(=O)Nc3ccc(Cl)cc3)ccc1N2 (centres undefined) | 90.6% (inactive)
